Measurements as given in PubChem BioAssay (NCATS).
Records with an inconclusive call do not appear. The source made the active and inactive calls. Unless noted, calls come from the whole dose curve; as a rule, active = well fitted inhibition curve with a large enough effect; inconclusive = small, poorly fitted or top-dose-only effect; inactive = flat fitted curve, though single readings scatter.

Tests used:
CP238 = experiment: qHTS profiling for inhibitors of Plasmodium falciparum proliferation (AID 504749);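 note: 0% = DMSO vehicle and full inhibition = artemisinin control; nearly all actives have a fitted effect of over 60% in size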; conditions: P. falciparum in erythrocytes, SYBR Green DNA, 72 h; series mostly up to 28.7 µM
In short: (§1)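 Parasite proliferation within erythrocytes, 72 h exposure. Endpoint: SYBR Green I fluorescence after overnight lysis at room temperature. Controls: 0.29 uM artemisinin, DMSO.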

CP247 = experiment: as above; conditions: P. falciparum in erythrocytes, SYBR Green DNA, 72 h; series mostly up to 28.7 µM
In short: as §1

CP250 = experiment: as above; conditions: P. falciparum in erythrocytes, SYBR Green DNA, 72 h; series mostly up to 28.7 µM
In short: as §1

CP252 = experiment: as above; conditions: P. falciparum in erythrocytes, SYBR Green DNA, 72 h; series mostly up to 28.7 µM
In short: as §1

CP256 = experiment: as above; conditions: P. falciparum in erythrocytes, SYBR Green DNA, 72 h; series mostly up to 28.7 µM
In short: as §1

CP260 = experiment: as above; conditions: P. falciparum in erythrocytes, SYBR Green DNA, 72 h; series mostly up to 28.7 µM
In short: as §1

CP262 = experiment: as above; conditions: P. falciparum in erythrocytes, SYBR Green DNA, 72 h; series mostly up to 28.7 µM
In short: as §1

CP265 = experiment: as above; conditions: P. falciparum in erythrocytes, SYBR Green DNA, 72 h; series mostly up to 28.7 µM
In short: as §1

CP266 = experiment: as above; conditions: P. falciparum in erythrocytes, SYBR Green DNA, 72 h; series mostly up to 28.7 µM
In short: as §1

CP268 = experiment: as above; conditions: P. falciparum in erythrocytes, SYBR Green DNA, 72 h; series mostly up to 28.7 µM
In short: as §1

CP269 = experiment: as above; conditions: P. falciparum in erythrocytes, SYBR Green DNA, 72 h; series mostly up to 28.7 µM
In short: as §1

CP286 = experiment: as above; conditions: P. falciparum in erythrocytes, SYBR Green DNA, 72 h; series mostly up to 28.7 µM
In short: as §1

CP291 = experiment: as above; conditions: P. falciparum in erythrocytes, SYBR Green DNA, 72 h; series mostly up to 28.7 µM
In short: as §1

CP297 = experiment: as above; conditions: P. falciparum in erythrocytes, SYBR Green DNA, 72 h; series mostly up to 28.7 µM
In short: as §1

CP305 = experiment: as above; conditions: P. falciparum in erythrocytes, SYBR Green DNA, 72 h; series mostly up to 28.7 µM
In short: as §1

CP315 = experiment: as above; conditions: P. falciparum in erythrocytes, SYBR Green DNA, 72 h; series mostly up to 28.7 µM
In short: as §1

CP325 = experiment: as above; conditions: P. falciparum in erythrocytes, SYBR Green DNA, 72 h; series mostly up to 28.7 µM
In short: as §1

CP329 = experiment: as above; conditions: P. falciparum in erythrocytes, SYBR Green DNA, 72 h; series mostly up to 28.7 µM
In short: as §1

CP335 = experiment: as above; conditions: P. falciparum in erythrocytes, SYBR Green DNA, 72 h; series mostly up to 28.7 µM
In short: as §1

DFO2036 = experiment: as above; conditions: P. falciparum in erythrocytes, SYBR Green DNA, 72 h; series mostly up to 28.7 µM
In short: as §1

DIV14 = experiment: as above; conditions: P. falciparum in erythrocytes, SYBR Green DNA, 72 h; series mostly up to 28.7 µM
In short: as §1

DIV17 = experiment: as above; conditions: P. falciparum in erythrocytes, SYBR Green DNA, 72 h; series mostly up to 28.7 µM
In short: as §1

DIV30 = experiment: as above; conditions: P. falciparum in erythrocytes, SYBR Green DNA, 72 h; series mostly up to 28.7 µM
In short: as §1

Dd2 = experiment: as above; conditions: P. falciparum in erythrocytes, SYBR Green DNA, 72 h; series mostly up to 28.7 µM
In short: as §1

ECU = experiment: as above; conditions: P. falciparum in erythrocytes, SYBR Green DNA, 72 h; series mostly up to 28.7 µM
In short: as §1

FAB9 = experiment: as above; conditions: P. falciparum in erythrocytes, SYBR Green DNA, 72 h; series mostly up to 28.7 µM
In short: as §1

GB4 = experiment: as above; conditions: P. falciparum in erythrocytes, SYBR Green DNA, 72 h; series mostly up to 28.7 µM
In short: as §1

HB3 = experiment: as above; conditions: P. falciparum in erythrocytes, SYBR Green DNA, 72 h; series mostly up to 28.7 µM
In short: as §1

ICS = experiment: as above; conditions: P. falciparum in erythrocytes, SYBR Green DNA, 72 h; series mostly up to 28.7 µM
In short: as §1

JCK = experiment: as above; conditions: P. falciparum in erythrocytes, SYBR Green DNA, 72 h; series mostly up to 28.7 µM
In short: as §1

N140 = experiment: as above; conditions: P. falciparum in erythrocytes, SYBR Green DNA, 72 h; series mostly up to 28.7 µM
In short: as §1

P93_24 = experiment: as above; conditions: P. falciparum in erythrocytes, SYBR Green DNA, 72 h; series mostly up to 28.7 µM
In short: as §1

P94_40 = experiment: as above; conditions: P. falciparum in erythrocytes, SYBR Green DNA, 72 h; series mostly up to 28.7 µM
In short: as §1

PAD = experiment: as above; conditions: P. falciparum in erythrocytes, SYBR Green DNA, 72 h; series mostly up to 28.7 µM
In short: as §1

PC15 = experiment: as above; conditions: P. falciparum in erythrocytes, SYBR Green DNA, 72 h; series mostly up to 28.7 µM
In short: as §1

PC26 = experiment: as above; conditions: P. falciparum in erythrocytes, SYBR Green DNA, 72 h; series mostly up to 28.7 µM
In short: as §1

PC49 = experiment: as above; conditions: P. falciparum in erythrocytes, SYBR Green DNA, 72 h; series mostly up to 28.7 µM
In short: as §1

SC27B = experiment: as above; conditions: P. falciparum in erythrocytes, SYBR Green DNA, 72 h; series mostly up to 28.7 µM
In short: as §1

TAB109 = experiment: as above; conditions: P. falciparum in erythrocytes, SYBR Green DNA, 72 h; series mostly up to 28.7 µM
In short: as §1

TAB113 = experiment: as above; conditions: P. falciparum in erythrocytes, SYBR Green DNA, 72 h; series mostly up to 28.7 µM
In short: as §1

TAB165 = experiment: as above; conditions: P. falciparum in erythrocytes, SYBR Green DNA, 72 h; series mostly up to 28.7 µM
In short: as §1

W2 = experiment: as above; conditions: P. falciparum in erythrocytes, SYBR Green DNA, 72 h; series mostly up to 28.7 µM
In short: as §1

[1] = target: Nuclear receptor subfamily 1 group I member 2 (Rattus norvegicus) (UniProt Q9R1A7); experiment: qHTS assay for small molecule activators of the rat pregnane X receptor (rPXR) signaling pathway (AID 651751; call rule not given here; note: 0% is about no effect); conditions: rPXR reporter cells, luciferase (One-Glo), 24 h
Nuclear receptor subfamily 1 group I member 2 (Rattus norvegicus), sequence (Q9R1A7 whole entry, looked up): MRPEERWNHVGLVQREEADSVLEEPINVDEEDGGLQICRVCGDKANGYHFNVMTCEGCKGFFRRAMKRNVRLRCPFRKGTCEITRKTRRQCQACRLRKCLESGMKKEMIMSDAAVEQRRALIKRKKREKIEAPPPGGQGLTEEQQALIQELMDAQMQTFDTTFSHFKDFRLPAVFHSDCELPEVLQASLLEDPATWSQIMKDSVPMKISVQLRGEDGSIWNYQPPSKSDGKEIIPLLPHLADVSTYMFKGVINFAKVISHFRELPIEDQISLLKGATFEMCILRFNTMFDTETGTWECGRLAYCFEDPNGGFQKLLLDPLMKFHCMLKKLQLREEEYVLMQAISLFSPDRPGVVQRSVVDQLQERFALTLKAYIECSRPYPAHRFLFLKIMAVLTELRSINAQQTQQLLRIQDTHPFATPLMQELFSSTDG

[2] = qHTS assay for small molecule activators of the human pregnane X receptor (PXR) signaling pathway (AID 720659; call rule not given here; note: 0% is about no effect)

CC1(C)S[C@@H]2[C@H](NC(=O)COc3ccccc3)C(=O)N2[C@H]1C(=O)O
inactive: Potency (CP238) | Potency (CP247) | Potency (CP250) | Potency (CP252) | Potency (CP256) | Potency (CP260) | Potency (CP262) | Potency (CP265) | Potency (CP266) | Potency (CP268) | Potency (CP269) | Potency (CP286) | Potency (CP291) | Potency (CP297) | Potency (CP305) | Potency (CP315) | Potency (CP325) | Potency (CP329) | Potency (CP335) | Potency (DFO2036) | Potency (DIV14) | Potency (DIV17) | Potency (DIV30) | Potency (Dd2) | Potency (ECU) | Potency (FAB9) | Potency (GB4) | Potency (HB3) | Potency (ICS) | Potency (JCK) | Potency (N140) | Potency (P93_24) | Potency (P94_40) | Potency (PAD) | Potency (PC15) | Potency (PC26) | Potency (PC49) | Potency (SC27B) | Potency (TAB109) | Potency (TAB113) | Potency (TAB165) | Potency (W2) | max response [1] -0.437% | outcome [2]
